# PubChem BioAssay
# Where “and” joins values, the source holds several entries; their conditions need not be identical. Identical values can stand only once. For part of these data: Results with a measured potency or affinity are listed apart. Where a structure was tested more than once in an assay, its records may differ in their call. Calls of active or inactive are those of the source.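 The calls were made as follows, unless noted: active = compounds killing one labelled cell type while sparing the other, by normalised counts and ratio limits, not self-fluorescent; inactive = the rest.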
# How the values were obtained:
# [1] = blockers of polyQ-driven CASP3 activation – cell-based (AID 1583); details: polyglutamine-induced caspase-3 activation, cell assay; stronger effect = higher value;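 tested at 10 µM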
# [2] = yeast 75Q aggregation reduction – 75Q-TubU reporter (AID 1593); details: Yeast 75Q polyglutamine aggregation reporter
# [3] = restoration of touch response, mutant HTT neurons – whole organism, C. elegans mechanosensory neurons, N-terminal huntingtin (AID 1599); details: C. elegans polyQ-huntingtin mechanosensory neurons, stronger effect = higher value
# [4] = blockers of cytochrome c efflux from mitochondria – biochemical, purified mitochondria (AID 1603); details: stronger effect = lower value;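 also: mouse liver mitochondria challenged with calcium chloride; signal normalized to the plate average as 100%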
# [5] = polyglutamine aggregate formation blockers (AID 1604); details: polyglutamine-induced protein aggregation inhibition assay; stronger effect = higher value; tested at 2.5 µM
# [6] = glutamate transport activators, MN-1 cells, MN-1 cell line (AID 1612); details: MN-1 motor neuron cells, stronger effect = higher value;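 also: tested at 1 µM final; 0% = mean of DMSO vehicle wells on each plate; positive means more glutamate uptake than control and negative means less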
# [7] = 75Q-TubH aggregate inhibition, S. cerevisiae, yeast (AID 1616); details: S. cerevisiae 75Q-TubH polyglutamine aggregation suppression; stronger effect = higher value
# [8] = P. berghei load reduction in hepatocytes – cell-based, HepG2, luciferase luminescence, HepG2 viability, primary screen (AID 624349; in the data active = parasite load remaining mostly below about 12%, no sharp cut-off; inactive = mostly above about 10%;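 also: 100% = mean of DMSO negative control wells on the same plate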); details: P. berghei liver stage in HepG2, luciferase luminescence, concentration not given here; parasite load remaining: stronger effect = lower value; viability: measured here: HepG2 viability without parasites
# [9] = biological target: 6-phosphogluconate dehydrogenase, decarboxylating (Homo sapiens) (UniProt P52209); test: inhibition of human phosphogluconate dehydrogenase – biochemical, recombinant enzyme, NADPH absorbance, primary screen (AID 1159550;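 active = at least 20% inhibition of 6-phosphogluconate dehydrogenase activity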); details: recombinant 6PGD, NADPH absorbance 341 nm; at 10 µM; stronger effect = higher value
# Chain of 6-phosphogluconate dehydrogenase, decarboxylating (Homo sapiens) (P52209 whole entry, looked up): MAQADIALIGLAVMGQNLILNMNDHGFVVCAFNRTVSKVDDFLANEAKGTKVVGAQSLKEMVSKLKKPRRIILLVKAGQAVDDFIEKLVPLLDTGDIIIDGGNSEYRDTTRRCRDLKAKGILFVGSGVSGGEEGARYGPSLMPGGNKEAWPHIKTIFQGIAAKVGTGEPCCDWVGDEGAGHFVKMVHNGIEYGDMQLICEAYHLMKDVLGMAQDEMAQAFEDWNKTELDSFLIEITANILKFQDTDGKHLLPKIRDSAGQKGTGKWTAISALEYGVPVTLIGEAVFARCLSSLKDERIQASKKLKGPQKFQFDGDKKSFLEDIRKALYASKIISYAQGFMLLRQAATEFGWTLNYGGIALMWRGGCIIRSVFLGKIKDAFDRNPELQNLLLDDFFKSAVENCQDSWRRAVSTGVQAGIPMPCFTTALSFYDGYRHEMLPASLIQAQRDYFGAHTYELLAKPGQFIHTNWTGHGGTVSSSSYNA
# [10] = EMT-state selective cytotoxicity in co-culture – imaging, PC-3E GFP, TEM4-18 mCherry, primary screen (AID 1345086); details: PC-3E GFP / TEM4-18 mCherry co-culture, imaging cell counts, at 1 µM; for red/green cell ratio (normalised): actives lie on both sides, counts scaled to control wells, 1 = unselective;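 as to all read-outs here: cells exposed to compound for 72 h before imaging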;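 as to red/green cell ratio (normalised): normalised mesenchymal count divided by normalised epithelial count so high means epithelial killing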
# [11] = viability loss with induced miR-34 in A549 – imaging, A549 dox-inducible miR-34, nuclei and caspase counts, primary screen (AID 1347080;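 active = compounds whose cell count with miR-34 switched on is under 0.7 times the count with it off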); details: A549 miR-34 inducible, Hoechst nuclei count, 48 h
# [12] = biological target: Mitogen-activated protein kinase 7 (Homo sapiens) (UniProt Q13164); test: Gal4-ERK5 driven luciferase induction – cell-based, HTS, primary screen (AID 1508626;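 active = luciferase signal above three times the same-plate solvent-only control wells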;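 also: luciferase driven by Gal4-ERK5 fusion binding five Gal4 sites before minimal TATA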); details: HeLa Gal4-ERK5 transactivation, 18 h, at 5 µM, stronger effect = higher value
# Chain of Mitogen-activated protein kinase 7 (Homo sapiens) (Q13164 whole entry, looked up, the tested form may be a part): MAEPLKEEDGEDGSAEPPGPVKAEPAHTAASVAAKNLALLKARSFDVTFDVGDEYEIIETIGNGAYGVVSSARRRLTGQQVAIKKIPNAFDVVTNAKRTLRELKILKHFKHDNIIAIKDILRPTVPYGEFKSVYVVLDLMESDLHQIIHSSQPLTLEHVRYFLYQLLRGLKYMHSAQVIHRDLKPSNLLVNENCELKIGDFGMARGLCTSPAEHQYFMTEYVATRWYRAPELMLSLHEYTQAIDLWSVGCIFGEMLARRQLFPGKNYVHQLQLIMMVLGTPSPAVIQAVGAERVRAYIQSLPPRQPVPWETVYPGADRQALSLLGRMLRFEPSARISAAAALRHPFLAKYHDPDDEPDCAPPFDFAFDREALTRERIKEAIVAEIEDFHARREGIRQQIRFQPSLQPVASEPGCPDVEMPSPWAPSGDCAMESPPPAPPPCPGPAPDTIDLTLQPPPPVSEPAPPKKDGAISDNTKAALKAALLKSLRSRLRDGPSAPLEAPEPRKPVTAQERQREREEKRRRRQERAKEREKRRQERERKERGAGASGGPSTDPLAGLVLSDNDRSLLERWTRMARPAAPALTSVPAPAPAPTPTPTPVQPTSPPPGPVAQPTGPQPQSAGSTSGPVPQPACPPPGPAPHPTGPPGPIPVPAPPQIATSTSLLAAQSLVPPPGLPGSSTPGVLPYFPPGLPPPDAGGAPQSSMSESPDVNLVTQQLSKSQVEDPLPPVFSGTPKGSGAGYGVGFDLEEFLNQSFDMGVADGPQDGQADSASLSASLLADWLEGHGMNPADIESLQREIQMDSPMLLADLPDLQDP
# [13] = compounds altering viability of human ES cells (AID 493140; call rule not given here;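 also: cells exposed to compounds for four days before counting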); details: human embryonic stem cell survival screen; stronger effect = higher value
# [14] = biological target: NAD(+) hydrolase SARM1 (Homo sapiens) (UniProt Q6SZW1); test: blocking NAD cleavage by SARM1 SAM-TIR – cell lysate, NAD-Glo luminescence (AID 1508614;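 active = compound whose remaining NAD level is above about 45 nM, limit read from the data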;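 also: higher remaining NAD means stronger inhibition of SARM1 NADase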); details: SAM-TIR HEK293T lysate NADase, at 1 µM, stronger effect = higher value
# Chain of NAD(+) hydrolase SARM1 (Homo sapiens) (Q6SZW1 whole entry, looked up): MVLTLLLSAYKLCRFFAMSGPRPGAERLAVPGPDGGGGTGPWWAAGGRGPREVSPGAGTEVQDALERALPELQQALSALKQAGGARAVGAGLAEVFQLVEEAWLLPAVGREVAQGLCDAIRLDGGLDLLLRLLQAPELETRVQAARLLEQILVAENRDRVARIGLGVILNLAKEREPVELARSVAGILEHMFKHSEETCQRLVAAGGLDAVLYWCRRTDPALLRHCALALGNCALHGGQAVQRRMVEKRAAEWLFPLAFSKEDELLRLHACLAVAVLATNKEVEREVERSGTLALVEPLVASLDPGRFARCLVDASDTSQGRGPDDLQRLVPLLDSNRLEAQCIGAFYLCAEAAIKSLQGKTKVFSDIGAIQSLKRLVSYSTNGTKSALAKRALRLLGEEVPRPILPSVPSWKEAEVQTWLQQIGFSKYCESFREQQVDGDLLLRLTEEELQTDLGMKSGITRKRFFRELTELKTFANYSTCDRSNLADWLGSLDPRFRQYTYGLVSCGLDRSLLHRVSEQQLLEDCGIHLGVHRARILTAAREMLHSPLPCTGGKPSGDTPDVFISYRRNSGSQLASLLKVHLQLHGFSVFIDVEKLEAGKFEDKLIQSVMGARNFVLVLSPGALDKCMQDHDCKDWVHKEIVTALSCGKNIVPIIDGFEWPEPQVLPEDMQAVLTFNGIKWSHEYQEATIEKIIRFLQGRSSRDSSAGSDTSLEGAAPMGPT
# [15] = GFP-Q80 aggregate reduction, neuronal-like cells, cell-based, NGF-treated PC12, GFPQ80 (AID 1614); details: PC12 NGF-treated GFP-polyQ80 inclusion reduction;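 also: lower means fewer inclusions and 0 means no inclusions at all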
# [16] = measured here: epithelial PC-3E GFP cell survival
# [17] = measured here: mesenchymal TEM4-18 mCherry cell survival
# [18] = stronger effect = lower value, cell number ratio, induced over uninduced
# [19] = measured here: relative caspase fold change +Dox/-Dox
# [20] = measured here: total cells with miR-34 induction, stronger effect = lower value
# [21] = measured here: total cells without miR-34 induction
structure (smiles),measurement,setting,value
CCN(CC)Cc1ccc(Nc2ccnc3cc(Cl)ccc23)cc1O,inhibition,[1],-50.2%
same,score,[2],1.49
same,rescue above control,[3],8.25
same,cytochrome c release ratio,[4],0.74
same,inhibition of aggregation,[5],65.5%
same,glutamate uptake change,[6],1.51%
same,aggregation suppression score,[7],1.68
same,parasite load remaining,[8],-0.345% (active) and 0.905% (inactive)
same,viability,[8],63% and 59.3%
same,inhibition,[9],4.92% (inactive)
same,red/green cell ratio (normalised),[10],0.8 (inactive)
same,normalised cell number,[10]; [16],1.14
same,normalised cell number,[10]; [17],0.91
same,fold change,[11]; [18],0.936 (inactive)
same,fold change,[11]; [19],0.896
same,cell count,[11]; [20],8520
same,cell count,[11]; [21],9100
C[n+]1cccc(C(=O)[O-])c1,parasite load remaining,[8],79.8% (inactive)
same,viability,[8],103%
same,inhibition,[9],-5.32% (inactive)
same,red/green cell ratio (normalised),[10],0.83 (inactive)
same,normalised cell number,[10]; [16],0.9
same,normalised cell number,[10]; [17],0.75
same,fold change,[11]; [18],0.877 (inactive)
same,fold change,[11]; [19],1.44
same,cell count,[11]; [20],9790
same,cell count,[11]; [21],11200
same,luciferase signal,[12],44 AU (inactive)
Cc1[nH]ccc2c1[nH]c1cc(=O)ccc12,survival,[13],3 (inactive)
same,parasite load remaining,[8],74.5% (inactive) and 99.2% (inactive) and 81.5% (inactive)
same,viability,[8],88.4% and 65.9% and 69.9%
same,inhibition,[9],8.86% (inactive)
same,red/green cell ratio (normalised),[10],0.84 (inactive)
same,normalised cell number,[10]; [16],1
same,normalised cell number,[10]; [17],0.83
same,fold change,[11]; [18],0.837 (inactive)
same,fold change,[11]; [19],1.33
same,cell count,[11]; [20],6490
same,cell count,[11]; [21],7750
same,luciferase signal,[12],76 AU (inactive)
CCCCCCCCCc1ccc(OCCOCCOCCOCCOCCOCCOCCOCCOCCO)cc1,parasite load remaining,[8],-0.79% (active)
same,viability,[8],85%
same,inhibition,[9],-15.2% (inactive)
same,red/green cell ratio (normalised),[10],1.03 (inactive)
same,normalised cell number,[10]; [16],1.14
same,normalised cell number,[10]; [17],1.18
same,fold change,[11]; [18],0.78 (inactive)
same,fold change,[11]; [19],2.5
same,cell count,[11]; [20],2440
same,cell count,[11]; [21],3120
same,remaining NAD,[14],10 nM (inactive)
same,luciferase signal,[12],40 AU (inactive)
CC1(C)S[C@@H]2C(N3C(=O)[C@@H](c4ccccc4)NC3(C)C)C(=O)N2[C@H]1C(=O)O (some centres undefined),inhibition,[1],4.02%
same,score,[2],1.26
same,rescue above control,[3],-1.6
same,cytochrome c release ratio,[4],0.9
same,inhibition of aggregation,[5],49.2%
same,glutamate uptake change,[6],4.63%
same,inclusion score,[15],2
same,aggregation suppression score,[7],1.31
same,parasite load remaining,[8],110% (inactive) and 71.1% (inactive)
same,viability,[8],76.4% and 94.5%
same,inhibition,[9],-0.481% (inactive)
same,red/green cell ratio (normalised),[10],1.14 (inactive)
same,normalised cell number,[10]; [16],0.94
same,normalised cell number,[10]; [17],1.08
same,fold change,[11]; [18],0.886 (inactive)
same,fold change,[11]; [19],0.799
same,cell count,[11]; [20],11200
same,cell count,[11]; [21],12600
CC(C)c1nc(N(C)S(C)(=O)=O)nc(-c2ccc(F)cc2)c1/C=C/[C@@H](O)C[C@@H](O)CC(=O)O,parasite load remaining,[8],73.5% (inactive) and 60.1% (inactive)
same,viability,[8],86.4% and 101%
same,inhibition,[9],1.44% (inactive)
same,red/green cell ratio (normalised),[10],0.94 (inactive)
same,normalised cell number,[10]; [16],1.08
same,normalised cell number,[10]; [17],1.02
same,fold change,[11]; [18],0.858 (inactive)
same,fold change,[11]; [19],2.33
same,cell count,[11]; [20],12000
same,cell count,[11]; [21],13900
same,remaining NAD,[14],10 nM (inactive)
same,luciferase signal,[12],48 AU (inactive)
NCC(O)CC(=O)O (centres undefined),inhibition,[1],11.2%
same,score,[2],1.7
same,rescue above control,[3],-10.6
same,cytochrome c release ratio,[4],1.09
same,inhibition of aggregation,[5],57.7%
same,glutamate uptake change,[6],9.66%
same,inclusion score,[15],2
same,aggregation suppression score,[7],1.63
same,parasite load remaining,[8],157% (inactive)
same,viability,[8],91.4%
same,inhibition,[9],-18.3% (inactive)
same,red/green cell ratio (normalised),[10],0.75 (inactive)
same,normalised cell number,[10]; [16],1.28
same,normalised cell number,[10]; [17],0.96
same,remaining NAD,[14],10 nM (inactive)
same,luciferase signal,[12],44 AU (inactive)
NC(N)=O,inhibition,[1],5.74%
same,score,[2],1.17
same,rescue above control,[3],4.79
same,cytochrome c release ratio,[4],1.04
same,inhibition of aggregation,[5],43.7%
same,glutamate uptake change,[6],-1.11%
same,inclusion score,[15],2
same,aggregation suppression score,[7],1.21
same,parasite load remaining,[8],107% (inactive) and 54.8% (inactive)
same,viability,[8],72.7% and 99.5%
same,inhibition,[9],-2.6% (inactive)
same,red/green cell ratio (normalised),[10],0.95 (inactive)
same,normalised cell number,[10]; [16],1.22
same,normalised cell number,[10]; [17],1.16
same,fold change,[11]; [18],0.93 (inactive)
same,fold change,[11]; [19],2.44
same,cell count,[11]; [20],12300
same,cell count,[11]; [21],13300
same,remaining NAD,[14],10 nM (inactive)
same,luciferase signal,[12],52 AU (inactive)
N[C@H](Cc1ccccc1)C(=O)O,inhibition,[1],15.8%
same,score,[2],1.59
same,rescue above control,[3],-4.58
same,cytochrome c release ratio,[4],0.85
same,inhibition of aggregation,[5],56.8%
same,glutamate uptake change,[6],4.25%
same,inclusion score,[15],2
same,aggregation suppression score,[7],1.21
same,parasite load remaining,[8],140% (inactive)
same,viability,[8],87.2%
same,inhibition,[9],6.57% (inactive)
same,red/green cell ratio (normalised),[10],1.1 (inactive)
same,normalised cell number,[10]; [16],0.82
same,normalised cell number,[10]; [17],0.9
same,remaining NAD,[14],98 nM (active)
same,luciferase signal,[12],56 AU (inactive)
OC[C@@H](O)[C@@H](O[C@@H]1O[C@H](CO)[C@@H](O)[C@H](O)[C@H]1O)[C@H](O)[C@@H](O)CO,inhibition,[9],10.6% (inactive)
same,red/green cell ratio (normalised),[10],0.88 (inactive)
same,normalised cell number,[10]; [16],1.03
same,normalised cell number,[10]; [17],0.9
same,luciferase signal,[12],208 AU (inactive)
CC1(C)C=Cc2cc3ccc(=O)oc3cc2O1,inhibition,[9],5.11% (inactive)
same,red/green cell ratio (normalised),[10],0.99 (inactive)
same,normalised cell number,[10]; [16],1.07
same,normalised cell number,[10]; [17],1.05
same,luciferase signal,[12],56 AU (inactive)
C=C[C@@](C)(O)CCC1C(=C)CCC2[C@@](C)(CO)CCC[C@]12C (some centres undefined),inhibition,[9],4.45% (inactive)
same,red/green cell ratio (normalised),[10],0.89 (inactive)
same,normalised cell number,[10]; [16],1.15
same,normalised cell number,[10]; [17],1.03
same,luciferase signal,[12],36 AU (inactive)
Cc1cc(=O)oc2c(O)c(O)ccc12,inhibition,[9],-1.28% (inactive)
same,red/green cell ratio (normalised),[10],1.02 (inactive)
same,normalised cell number,[10]; [16],0.87
same,normalised cell number,[10]; [17],0.89
same,luciferase signal,[12],44 AU (inactive)
CCOc1cccc(C(=O)c2ccc(O)c(O)c2O)c1,inhibition,[9],11.3% (inactive)
same,red/green cell ratio (normalised),[10],0.95 (inactive)
same,normalised cell number,[10]; [16],1.01
same,normalised cell number,[10]; [17],0.96
same,luciferase signal,[12],116 AU (inactive)
C=C1C2CC[C@@]3(C)[C@H](c4ccoc4)OC(=O)C[C@]13O[C@H]1CC(O)C(C)(C)C(CC(=O)OC)[C@@]21C (some centres undefined),inhibition,[9],24.1% (active)
same,red/green cell ratio (normalised),[10],1.02 (inactive)
same,normalised cell number,[10]; [16],0.98
same,normalised cell number,[10]; [17],1
same,luciferase signal,[12],16 AU (inactive)
CC1(C)CC2C1CCC1(C)OC2(C)CCC1O (centres undefined),inhibition,[9],12.8% (inactive)
same,red/green cell ratio (normalised),[10],1.07 (inactive)
same,normalised cell number,[10]; [16],0.96
same,normalised cell number,[10]; [17],1.03
same,luciferase signal,[12],100 AU (inactive)
c1ccc2c(c1)CN1CCCC1=N2,inhibition,[9],-1.15% (inactive)
same,red/green cell ratio (normalised),[10],1.13 (inactive)
same,normalised cell number,[10]; [16],0.94
same,normalised cell number,[10]; [17],1.06
same,luciferase signal,[12],52 AU (inactive)
